According to the supplement of paper PMC10849652:
Targets with a hit are over-represented here; the source holds about 7,900 in all. About 0.6% of all pairs of compound and target were hits.

Legend:
Experiment in all cases: log2 fold change, soluble protein after heating vs DMSO (PISA); higher = thermal stabilisation; K562 cells, 10 uM, 30 min; active = over 0.2 and 3.5 SD of the protein, either way, in both replicates (recomputed)
[1] = compound: Cc1ccc(NC(=O)c2ccc(CN3CC[C@H](N(C)C)C3)c(C(F)(F)F)c2)cc1Nc1nccc(-c2cncnc2)n1 [bafetinib]
In short: (§1)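 K562 cells (2×10^6 cells/mL) were treated with 10 μM compound for 30 min, and aliquots were heated for 3 min over 48°C-58°C. Pooled aliquots were extracted in PBS with 0.5% NP-40 at 4°C, and the supernatant after 21,000xg for 90 min was measured by TMTpro 16plex LC-MS/MS with channel sums equalised. Reported thermal stability, relative to control samples and from duplicates, is a log2 fold change.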

[2] = compound: Cc1cccc(CC(=O)N2CCc3c2ccc(-c2cn(C)c4ncnc(N)c24)c3F)n1
In short: as §1

[3] = compound: Cc1cn(-c2cc(NC(=O)c3ccc(C)c(Nc4nccc(-c5cccnc5)n4)c3)cc(C(F)(F)F)c2)cn1 [nilotinib]
In short: as §1

[4] = compound: Cc1nc(Nc2n[nH]c3c2CN(C(=O)N[C@H](CN(C)C)c2ccccc2)C3(C)C)c2sccc2n1
In short: as §1

[5] = compound: Cc1nc(Nc2ncc(C(=O)Nc3c(C)cccc3Cl)s2)cc(N2CCN(CCO)CC2)n1 [dasatinib]
In short: as §1

[6] = compound: Cc1ncc(-c2ccnc(Nc3ccc(S(C)(=O)=O)cc3)n2)n1C(C)C
In short: as §1

[7] = compound: Cn1cncc1[C@@](N)(c1ccc(Cl)cc1)c1ccc2c(c1)c(-c1cccc(Cl)c1)cc(=O)n2C [tipifarnib]
In short: as §1

[8] = compound: FC(F)(F)c1ccc(/C=C/c2nc(COc3ccc(CCCCn4ccnn4)cc3)co2)cc1 [mubritinib]
In short: as §1

[9] = compound: Cn1cc(-c2ccc3c(c2)CCN3C(=O)Cc2cccc(C(F)(F)F)c2)c2c(N)ncnc21
In short: as §1

[10] = compound: Cn1cc(-c2ccc3nnc(C(F)(F)c4ccc5ncccc5c4)n3n2)cn1
In short: as §1

Measured: log2 fold change

ARFIP1 isoform 2 (UniProt P53367)
Chain of UniProt P53367 (P53367 whole entry, looked up): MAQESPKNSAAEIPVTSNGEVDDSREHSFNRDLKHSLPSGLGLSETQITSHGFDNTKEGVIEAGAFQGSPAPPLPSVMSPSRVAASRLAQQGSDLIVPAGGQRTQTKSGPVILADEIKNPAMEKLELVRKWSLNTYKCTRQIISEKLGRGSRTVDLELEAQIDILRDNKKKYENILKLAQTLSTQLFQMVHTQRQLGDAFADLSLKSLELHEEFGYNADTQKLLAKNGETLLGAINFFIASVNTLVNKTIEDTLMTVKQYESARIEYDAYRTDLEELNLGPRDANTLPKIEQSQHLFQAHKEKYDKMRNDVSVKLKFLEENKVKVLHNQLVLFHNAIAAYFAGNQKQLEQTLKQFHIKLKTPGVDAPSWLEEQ
inactive: [1] -0.281 | [2] -0.195 | [3] -0.147 | [4] -0.049 | [5] -0.316 | [6] -0.013 | [7] -0.024 | [8] -0.004

AGPAT3 isoform 3 (UniProt Q9NRZ7)
Chain of UniProt Q9NRZ7 (Q9NRZ7 whole entry, looked up): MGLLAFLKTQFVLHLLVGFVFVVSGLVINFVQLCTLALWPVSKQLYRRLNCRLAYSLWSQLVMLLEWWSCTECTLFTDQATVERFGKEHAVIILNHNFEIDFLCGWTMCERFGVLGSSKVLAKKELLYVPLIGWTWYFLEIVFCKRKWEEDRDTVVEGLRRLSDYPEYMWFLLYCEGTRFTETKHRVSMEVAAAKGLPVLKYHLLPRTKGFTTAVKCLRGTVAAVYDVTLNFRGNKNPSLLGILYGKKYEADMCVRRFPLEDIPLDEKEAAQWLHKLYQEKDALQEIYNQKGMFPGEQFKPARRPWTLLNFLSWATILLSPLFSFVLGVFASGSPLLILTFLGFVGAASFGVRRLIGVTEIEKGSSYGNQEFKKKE
inactive: [1] -0.057 | [2] 0.04 | [3] -0.012 | [4] 0.004 | [5] -0.092 | [6] -0.007 | [9] 0.033 | [10] 0.018 | [7] -0.025 | [8] 0.062

BRIX1 (UniProt Q8TDN6)
Chain of UniProt Q8TDN6 (Q8TDN6 whole entry, looked up): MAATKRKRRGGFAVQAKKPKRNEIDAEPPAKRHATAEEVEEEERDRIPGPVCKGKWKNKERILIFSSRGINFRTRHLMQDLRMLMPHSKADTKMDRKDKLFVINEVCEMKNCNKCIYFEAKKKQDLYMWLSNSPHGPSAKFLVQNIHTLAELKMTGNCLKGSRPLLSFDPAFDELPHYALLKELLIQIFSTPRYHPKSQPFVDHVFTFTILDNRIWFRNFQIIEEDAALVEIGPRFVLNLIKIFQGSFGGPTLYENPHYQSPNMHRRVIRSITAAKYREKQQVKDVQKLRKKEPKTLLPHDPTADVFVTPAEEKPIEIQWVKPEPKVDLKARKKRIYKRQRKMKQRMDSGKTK
inactive: [1] 0.386 | [2] -0.033 | [3] 0.085 | [4] -0.077 | [5] 0.109 | [6] -0.013 | [9] -0.494 | [10] -0.138 | [7] 0.158 | [8] -0.206

APOB (UniProt P04114)
inactive: [1] -0.316 | [2] 0.032 | [3] -0.132 | [4] 0.013 | [5] -0.213 | [6] 0.051 | [9] 0.071 | [10] -0.021 | [7] -0.203 | [8] 0.011

ABCB6 (UniProt Q9NP58)
Chain of UniProt Q9NP58 (Q9NP58 whole entry, looked up): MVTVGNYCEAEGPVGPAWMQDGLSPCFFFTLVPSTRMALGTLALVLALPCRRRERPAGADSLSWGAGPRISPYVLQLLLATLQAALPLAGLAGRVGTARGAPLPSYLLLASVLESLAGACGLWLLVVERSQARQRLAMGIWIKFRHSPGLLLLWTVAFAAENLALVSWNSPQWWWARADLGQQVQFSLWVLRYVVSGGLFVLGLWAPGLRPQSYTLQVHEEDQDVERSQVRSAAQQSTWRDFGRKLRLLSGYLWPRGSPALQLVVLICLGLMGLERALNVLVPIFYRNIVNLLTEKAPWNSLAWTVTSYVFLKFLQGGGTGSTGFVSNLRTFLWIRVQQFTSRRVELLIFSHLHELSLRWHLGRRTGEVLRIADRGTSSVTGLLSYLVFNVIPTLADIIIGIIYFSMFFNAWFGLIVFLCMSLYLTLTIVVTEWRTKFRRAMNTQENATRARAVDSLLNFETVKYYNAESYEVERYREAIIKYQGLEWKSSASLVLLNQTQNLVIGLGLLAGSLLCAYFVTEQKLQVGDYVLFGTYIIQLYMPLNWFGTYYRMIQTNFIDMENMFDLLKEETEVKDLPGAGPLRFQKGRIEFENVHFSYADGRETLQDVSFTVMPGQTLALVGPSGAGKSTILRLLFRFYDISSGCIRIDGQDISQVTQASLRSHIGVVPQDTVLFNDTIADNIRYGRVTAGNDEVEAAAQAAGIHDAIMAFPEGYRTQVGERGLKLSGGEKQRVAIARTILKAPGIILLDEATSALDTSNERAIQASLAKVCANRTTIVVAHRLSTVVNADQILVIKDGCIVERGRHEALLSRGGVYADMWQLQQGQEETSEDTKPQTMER
inactive: [1] -0.035 | [2] 0.014 | [3] 0.022 | [4] 0.032 | [5] -0.001 | [6] 0.024 | [9] 0 | [10] -0.025 | [7] 0.005 | [8] 0.001

ATP5ME (UniProt P56385)
Chain of UniProt P56385 (P56385 whole entry, looked up): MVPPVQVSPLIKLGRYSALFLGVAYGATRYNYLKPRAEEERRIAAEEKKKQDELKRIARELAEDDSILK
inactive: [1] -0.071 | [2] -0.051 | [3] 0.022 | [4] 0.008 | [5] 0.084 | [6] -0.046 | [9] 0.001 | [10] 0.103 | [7] -0.031 | [8] 0.023

ATG9A (UniProt Q7Z3C6)
inactive: [1] -0.048 | [2] -0.013 | [3] -0.04 | [4] -0.108 | [5] -0.046 | [6] -0.014 | [9] 0.06 | [10] -0.022 | [7] 0.168 | [8] 0.042

ATRN (UniProt O75882)
inactive: [1] -0.006 | [2] 0.004 | [3] 0.027 | [4] -0.055 | [5] -0.047 | [6] 0 | [9] 0.097 | [7] 0.048 | [8] -0.027

ACP1 isoform 2 (UniProt P24666)
Chain of UniProt P24666 (P24666 whole entry, looked up): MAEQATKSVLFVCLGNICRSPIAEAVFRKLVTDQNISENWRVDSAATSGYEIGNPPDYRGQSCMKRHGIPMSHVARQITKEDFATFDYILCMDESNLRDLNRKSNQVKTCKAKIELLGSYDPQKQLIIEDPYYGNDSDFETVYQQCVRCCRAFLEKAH
inactive: [1] 0.037 | [2] 0.036 | [3] 0.039 | [4] -0.063 | [5] -0.126 | [6] -0.049 | [9] -0.044 | [10] 0.022 | [7] -0.146 | [8] 0.042

BAD (UniProt Q92934)
inactive: [1] -0.151 | [2] -0.046 | [3] 0.034 | [4] 0.009 | [5] 0.092 | [6] -0.069 | [9] 0.077 | [10] 0.076 | [7] -0.005 | [8] -0.046

ARHGAP25 isoform 4 (UniProt P42331)
inactive: [1] -0.035 | [2] -0.089 | [3] 0.28 | [4] -0.276 | [5] -0.421 | [6] 0.078 | [9] -0.009 | [8] 0.266

ATAD3A isoform 2 (UniProt Q9NVI7)
inactive: [1] -0.104 | [2] 0.035 | [3] -0.141 | [4] -0.053 | [5] -0.094 | [6] 0 | [9] -0.082 | [10] -0.101 | [7] 0.097 | [8] -0.215

ADPRH (UniProt P54922)
inactive: [1] 0.082 | [2] -0.29 | [3] 0.141 | [4] 0.026 | [6] -0.161 | [10] 0.038 | [7] -0.005 | [8] 0.015

BSCL2 isoform 4 (UniProt Q96G97)
Chain of UniProt Q96G97 (Q96G97 whole entry, looked up): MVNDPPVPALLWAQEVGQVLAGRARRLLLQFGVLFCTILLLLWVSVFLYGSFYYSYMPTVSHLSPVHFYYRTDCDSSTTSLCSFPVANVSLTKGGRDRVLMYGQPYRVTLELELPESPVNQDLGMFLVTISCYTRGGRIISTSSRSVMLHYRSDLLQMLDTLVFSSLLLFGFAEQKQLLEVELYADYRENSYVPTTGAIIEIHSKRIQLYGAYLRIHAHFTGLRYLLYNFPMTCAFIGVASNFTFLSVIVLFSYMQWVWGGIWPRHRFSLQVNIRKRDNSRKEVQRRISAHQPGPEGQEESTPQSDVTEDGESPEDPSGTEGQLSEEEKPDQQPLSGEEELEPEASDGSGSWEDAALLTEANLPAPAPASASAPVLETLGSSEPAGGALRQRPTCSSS
inactive: [1] -0.225 | [2] -0.041 | [3] 0.101 | [4] 0.026 | [5] -0.14 | [6] 0.116 | [9] 0.002 | [7] 0.109 | [8] 0.133

BTAF1 (UniProt O14981)
inactive: [1] -0.158 | [2] 0.025 | [3] -0.004 | [4] -0.059 | [5] -0.131 | [6] 0.035 | [9] 0.04 | [10] -0.003 | [7] -0.034 | [8] -0.022

ACP1 (UniProt P24666)
inactive: [1] 0.041 | [2] 0.013 | [3] 0.078 | [4] -0.071 | [5] -0.129 | [6] -0.01 | [9] 0.037 | [7] 0.037 | [8] 0.035

APH1A (UniProt Q96BI3)
Chain of UniProt Q96BI3 (Q96BI3 whole entry, looked up): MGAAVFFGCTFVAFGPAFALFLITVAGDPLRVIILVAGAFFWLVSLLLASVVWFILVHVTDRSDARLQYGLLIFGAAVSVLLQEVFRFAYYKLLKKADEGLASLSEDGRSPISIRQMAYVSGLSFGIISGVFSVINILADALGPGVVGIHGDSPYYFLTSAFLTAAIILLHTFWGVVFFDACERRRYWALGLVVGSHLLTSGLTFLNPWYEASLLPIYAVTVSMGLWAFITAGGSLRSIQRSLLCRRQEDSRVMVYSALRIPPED
inactive: [1] 0.132 | [2] -0.06 | [3] -0.037 | [4] -0.04 | [5] -0.039 | [6] 0.028 | [9] 0.036 | [7] -0.06 | [8] 0.05

AMD1 (UniProt P17707)
Chain of UniProt P17707 (P17707 whole entry, looked up): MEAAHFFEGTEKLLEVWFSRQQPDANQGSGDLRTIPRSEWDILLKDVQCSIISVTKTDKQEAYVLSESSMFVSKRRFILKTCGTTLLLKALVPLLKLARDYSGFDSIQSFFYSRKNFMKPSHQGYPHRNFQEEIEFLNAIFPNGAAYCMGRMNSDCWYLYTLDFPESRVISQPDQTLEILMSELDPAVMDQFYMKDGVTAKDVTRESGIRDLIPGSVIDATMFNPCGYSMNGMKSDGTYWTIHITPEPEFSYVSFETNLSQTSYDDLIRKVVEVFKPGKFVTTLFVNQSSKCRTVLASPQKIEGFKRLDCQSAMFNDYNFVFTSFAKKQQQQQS
inactive: [1] 0.091 | [2] -0.141 | [3] -0.089 | [4] 0.001 | [6] -0.037 | [10] -0.071 | [7] -0.022 | [8] 0.056

AASDH (UniProt Q4L235)
Chain of UniProt Q4L235 (Q4L235 whole entry, looked up): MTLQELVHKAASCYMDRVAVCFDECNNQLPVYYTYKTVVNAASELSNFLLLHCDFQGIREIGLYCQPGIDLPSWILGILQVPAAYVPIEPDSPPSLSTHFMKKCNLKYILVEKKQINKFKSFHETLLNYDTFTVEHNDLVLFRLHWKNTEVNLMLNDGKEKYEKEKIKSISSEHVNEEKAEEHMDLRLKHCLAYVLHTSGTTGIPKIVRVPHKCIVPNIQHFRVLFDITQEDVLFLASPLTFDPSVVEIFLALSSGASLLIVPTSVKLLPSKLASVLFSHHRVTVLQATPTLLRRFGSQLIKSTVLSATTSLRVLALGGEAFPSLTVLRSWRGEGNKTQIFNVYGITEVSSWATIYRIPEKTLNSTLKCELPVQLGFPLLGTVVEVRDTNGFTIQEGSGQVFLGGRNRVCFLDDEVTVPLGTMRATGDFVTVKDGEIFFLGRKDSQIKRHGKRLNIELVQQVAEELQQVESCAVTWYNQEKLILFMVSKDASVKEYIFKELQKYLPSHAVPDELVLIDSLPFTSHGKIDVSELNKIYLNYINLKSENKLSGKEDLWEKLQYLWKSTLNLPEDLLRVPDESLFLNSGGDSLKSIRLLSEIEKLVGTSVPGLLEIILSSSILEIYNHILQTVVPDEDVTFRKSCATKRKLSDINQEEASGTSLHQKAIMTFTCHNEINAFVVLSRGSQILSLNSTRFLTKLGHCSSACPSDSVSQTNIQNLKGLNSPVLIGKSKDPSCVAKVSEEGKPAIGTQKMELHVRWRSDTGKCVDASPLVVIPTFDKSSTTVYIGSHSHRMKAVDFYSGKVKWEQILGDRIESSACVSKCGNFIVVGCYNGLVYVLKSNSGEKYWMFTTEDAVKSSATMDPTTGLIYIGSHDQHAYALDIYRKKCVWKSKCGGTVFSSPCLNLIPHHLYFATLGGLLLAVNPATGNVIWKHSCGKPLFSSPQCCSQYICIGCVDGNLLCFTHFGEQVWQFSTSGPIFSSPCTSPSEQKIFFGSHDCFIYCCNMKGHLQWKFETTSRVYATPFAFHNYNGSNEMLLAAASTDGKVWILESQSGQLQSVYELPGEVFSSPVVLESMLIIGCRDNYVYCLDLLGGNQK
inactive: [1] -0.065 | [2] -0.008 | [3] -0.079 | [4] -0.149 | [5] 0.063 | [6] 0.173 | [9] 0.045 | [10] 0.024 | [7] 0.058 | [8] 0.144

ACTBL2 (UniProt Q562R1)
inactive: [1] 0.113 | [2] -0.124 | [3] 0.579 | [4] -0.067 | [5] 0.398 | [6] -0.051 | [10] 0.336 | [7] 0.488 | [8] -0.267

BRD4 (UniProt O60885)
inactive: [1] 0.067 | [2] 0.054 | [3] -0.144 | [4] 0.017 | [5] -0.094 | [6] -0.233 | [9] 0.011 | [10] -0.046 | [7] -0.09 | [8] 0.032

ADAMTS5 (UniProt Q9UNA0)
inactive: [1] -0.103 | [2] -0.066 | [3] 0.022 | [4] 0.052 | [5] 0.033 | [6] -0.079 | [9] 0.088 | [10] 0.063 | [8] 0.154

BRD3 (UniProt Q15059)
inactive: [1] -0.152 | [2] -0.002 | [3] -0.088 | [4] -0.031 | [5] -0.319 | [6] -0.138 | [9] -0.05 | [10] 0.086 | [7] -0.126 | [8] 0.047

ASH2L (UniProt Q9UBL3)
Chain of UniProt Q9UBL3 (Q9UBL3 whole entry, looked up): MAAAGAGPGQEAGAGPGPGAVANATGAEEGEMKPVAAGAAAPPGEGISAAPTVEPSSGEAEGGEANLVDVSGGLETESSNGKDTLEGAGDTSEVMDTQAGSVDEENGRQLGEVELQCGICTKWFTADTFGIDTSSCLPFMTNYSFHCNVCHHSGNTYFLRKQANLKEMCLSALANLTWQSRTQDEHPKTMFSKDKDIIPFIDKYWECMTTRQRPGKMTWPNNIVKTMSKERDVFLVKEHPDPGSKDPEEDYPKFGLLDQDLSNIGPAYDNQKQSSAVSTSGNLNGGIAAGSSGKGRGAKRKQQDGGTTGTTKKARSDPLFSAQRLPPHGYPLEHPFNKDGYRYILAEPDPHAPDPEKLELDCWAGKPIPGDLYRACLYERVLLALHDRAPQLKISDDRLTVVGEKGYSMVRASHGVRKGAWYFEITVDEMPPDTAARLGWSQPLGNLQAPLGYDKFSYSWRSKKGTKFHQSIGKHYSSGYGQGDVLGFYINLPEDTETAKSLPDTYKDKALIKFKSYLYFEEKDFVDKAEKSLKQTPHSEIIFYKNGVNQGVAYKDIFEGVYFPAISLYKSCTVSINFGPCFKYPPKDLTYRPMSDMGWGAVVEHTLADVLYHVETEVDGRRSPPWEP
inactive: [1] 0 | [2] -0.013 | [3] -0.008 | [4] -0.041 | [5] -0.004 | [6] 0.013 | [9] -0.07 | [10] -0.017 | [7] -0.041 | [8] -0.023

ATP6V1C1 (UniProt P21283)
inactive: [1] -0.083 | [2] 0.063 | [3] -0.137 | [4] -0.191 | [5] -0.045 | [6] 0.115 | [9] -0.083 | [10] -0.105 | [7] 0.03 | [8] 0.083

AK6 (UniProt Q9Y3D8)
inactive: [1] 0.021 | [2] -0.018 | [3] -0.141 | [4] -0.143 | [5] -0.288 | [6] -0.015 | [9] 0 | [10] 0.025 | [7] -0.144 | [8] -0.114
